Reference: PubChem BioAssay (EPA / NIEHS)
The source made the active and inactive calls. The calls were made as follows: active = hit-call score of the fitted dose curve at least 0.9, where 1 is the maximum; inactive = score below 0.9.

Legend:
[1] = ATG_GLI_CIS: Attagene CIS-FACTORIAL HepG2 Assay for human Zinc Finger Protein GLI1 (AID 2282945); conditions: HepG2, Attagene cis-factorial reporter mRNA, GLI element; actives raise or lower the signal
Procedure, shortened: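 Bidirectional curve fits relative to DMSO, using reporter mRNA levels from RT-PCR plus capillary electrophoresis. Cells were HepG2 transiently carrying cis-regulated reporter constructs, harvested 24 h after dosing.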

[2] = molecular target: Bile acid receptor (Homo sapiens) (UniProt Q96RI1); assay: ATG_IR1_CIS: Attagene CIS-FACTORIAL HepG2 Assay for human Nuclear Receptor Subfamily 1 Group H Member 4 (NR1H4), IR1 submotif (AID 2282946); conditions: IR1 reporter transcription, actives raise or lower the signal
Procedure, shortened: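 Cells (human HepG2) carry transiently transfected cis-promoter reporter transcription units. Compounds are incubated 24 h, total RNA is reverse-transcribed and amplified, and labelled fragments are resolved by capillary electrophoresis. Curves use DMSO as baseline.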

[3] = ATG_GRE_CIS: Attagene CIS-FACTORIAL HepG2 Assay for human Glucocorticoid Response Elements (GRE) (AID 2282947); conditions: HepG2 GRE cis-reporter, Attagene multiplex mRNA; actives raise or lower the signal
Procedure, shortened: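 Assay uses human hepatoma HepG2 cells transfected with cis-promoter reporter units, exposed 24 h. mRNA from reporters detected by RT-PCR plus capillary electrophoresis; DMSO serves as negative control and baseline.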

[4] = ATG_ISRE_CIS: Attagene CIS-FACTORIAL HepG2 Assay for human Interferon Regulatory Factor 1 (IRF1) binding to an Interferon-Stimulated Response Element (ISRE) (AID 2282948); conditions: HepG2 ISRE cis-reporter (Attagene), mRNA transcription readout; actives raise or lower the signal
Procedure, shortened: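 HepG2 cells transiently transfected with multiplexed cis-promoter reporter units; after 24 h compound exposure, reporter mRNA quantified by RT-PCR, FAM labelling, HpaI digestion and capillary electrophoresis. Bidirectional fit versus DMSO baseline.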

[5] = ATG_M_06_CIS: Attagene CIS-FACTORIAL HepG2 Assay for M06 Transcription Factor (Internal Marker) (AID 2282950); conditions: HepG2 Attagene CIS-FACTORIAL M06 internal marker reporter; actives raise or lower the signal
Procedure, shortened: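 Fluorescence-labelled RT-PCR products from cis-promoter reporter units, cut with HpaI and resolved by capillary electrophoresis, give the signal. Cells are human HepG2, dosed for 24 h. Serves as background control, fitted relative to DMSO.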

[6] = molecular target: Hypoxia-inducible factor 1-alpha (Homo sapiens) (UniProt Q16665); assay: ATG_HIF1a_CIS: Attagene CIS-FACTORIAL HepG2 Assay for human Hypoxia Inducible Factor 1 (HIF1A) (AID 2282951); conditions: HepG2 Attagene cis-factorial HIF1a reporter transcription; actives raise or lower the signal
Procedure, shortened: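 After 24 h chemical exposure of reporter-transfected HepG2 cells, reporter cDNA was PCR-amplified, labelled by 6-FAM primer extension (2 min 95 C, 20 s 68 C, 10 min 72 C), HpaI-cut (2 h, 37 C) and analysed by CE.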

[7] = molecular target: Hepatocyte nuclear factor 6 (Homo sapiens) (UniProt Q9UBC0); assay: ATG_HNF6_CIS: Attagene CIS-FACTORIAL HepG2 Assay for human Hepatocyte Nuclear Factor 6 (HNF6) (AID 2282952); conditions: HepG2 Attagene cis-factorial HNF6 reporter transcription; actives raise or lower the signal
Procedure, shortened: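 HepG2 cells transiently transfected with cis-element-driven multiple reporter transcription units, dosed 24 h; reporter mRNA quantified by RT-PCR, FAM primer extension, HpaI digestion and capillary electrophoresis; bidirectional fit versus DMSO baseline.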

[8] = molecular target: Heat shock factor protein 1 (Homo sapiens) (UniProt Q00613); assay: ATG_HSE_CIS: Attagene CIS-FACTORIAL HepG2 Assay for human Heat Shock Transcription Factor 1 (HSE) (AID 2282953); conditions: HepG2 HSE cis-reporter, Attagene RNA transcription; actives raise or lower the signal
Procedure, shortened: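 After a 24 h incubation with test chemical, transfected HepG2 cells were harvested for RNA; reporter transcripts were measured by RT-PCR and capillary electrophoresis. Values reflect gain or loss of signal relative to DMSO.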

[9] = ATG_MRE_CIS: Attagene CIS-FACTORIAL HepG2 Assay for human Metal Responsive Element (MRE) (AID 2282954); conditions: HepG2 MRE cis-reporter transcription, Attagene multiplex; actives raise or lower the signal
Procedure, shortened: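 After a 24 h chemical exposure, transiently transfected HepG2 cells yield RNA whose reporter sequences are amplified, FAM-labelled and sized by capillary electrophoresis. Curves are fitted bidirectionally relative to DMSO.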

[10] = molecular target: Paired box protein Pax-6 (Homo sapiens) (UniProt P26367); assay: ATG_Pax6_CIS: Attagene CIS-FACTORIAL HepG2 Assay for human Paired Box 6 (PAX6) (AID 2282956); conditions: HepG2 CIS-FACTORIAL PAX6 reporter transcription, RNA readout; actives raise or lower the signal
Procedure, shortened: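 HepG2 cells transiently transfected with multiplexed cis-promoter reporter units (endogenous TF activity) were dosed for 24 h. Reporter mRNA was quantified by RT-PCR, 6-FAM labeling, HpaI digestion and capillary electrophoresis; bidirectional fitting versus DMSO baseline.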

[11] = ATG_PXRE_CIS: Attagene CIS-FACTORIAL HepG2 Assay for human Pregnane X Receptor Element (PXRE) (AID 2282957); conditions: HepG2 Attagene CIS-FACTORIAL PXRE reporter, mRNA; actives raise or lower the signal
Procedure, shortened: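 HepG2 cells transiently transfected with cis-regulated multiple reporter transcription units; endogenous factor activity measured as reporter mRNA 24 h after dosing. RT-PCR, fluorescent primer extension, HpaI digestion, capillary electrophoresis; bidirectional fit versus DMSO baseline.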

[12] = ATG_RORE_CIS: Attagene CIS-FACTORIAL HepG2 Assay for human RAR-related Orphan Receptor Element (RORE) (AID 2282959); conditions: HepG2 Attagene cis-factorial RORE reporter, mRNA; actives raise or lower the signal
Procedure, shortened: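 A 24-hour exposure of transfected HepG2 hepatoma cells precedes RNA isolation and reporter RT-PCR. Labeled products are digested with HpaI and resolved by capillary electrophoresis, with gain or loss of signal scored relative to DMSO.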

[13] = ATG_Sox_CIS: Attagene CIS-FACTORIAL HepG2 Assay for human SRY-box transcription factor (SOX) (AID 2282960); conditions: HepG2 Attagene cis-factorial SOX reporter, mRNA; actives raise or lower the signal
Procedure, shortened: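 HepG2, cis reporter units, 24 h exposure. Reporter mRNA: RT-PCR → FAM labelling → HpaI → CE fluorescence. Bidirectional fit vs DMSO.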

[14] = molecular target: Transcription factor Sp1 (Homo sapiens) (UniProt P08047); assay: ATG_Sp1_CIS: Attagene CIS-FACTORIAL HepG2 Assay for human Specificity Protein 1 (Sp1) (AID 2282961); conditions: HepG2 Sp1 cis-reporter transcription, actives raise or lower the signal
Procedure, shortened: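 Liver-derived HepG2 cells, cis-element reporter library, 24 h treatment; RNA isolated, cDNA amplified with reporter-specific primers, FAM-labeled fragments sized on capillary analyzer. DMSO baseline, bidirectional curve fit.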

[15] = ATG_SREBP_CIS: Attagene CIS-FACTORIAL HepG2 Assay for human Sterol Regulatory Element Binding (SREBP) (AID 2282962); conditions: HepG2 Attagene cis-factorial SREBP reporter, mRNA; actives raise or lower the signal
Procedure, shortened: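 HepG2 cells transiently transfected with multiplexed cis-element reporter units report endogenous transcription factor activity. After 24 h of chemical exposure, reporter mRNA was quantified by RT-PCR, 6-FAM labelling, HpaI digestion and capillary electrophoresis; bidirectional fits used DMSO as baseline.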

[16] = molecular target: Signal transducer and activator of transcription 3 (Homo sapiens) (UniProt P40763); assay: ATG_STAT3_CIS: Attagene CIS-FACTORIAL HepG2 Assay for human Signal Transducer and Activator of Transcription 3 (STAT3) (AID 2282963); conditions: HepG2, Attagene cis-factorial STAT3 reporter transcription; actives raise or lower the signal
Procedure, shortened: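 After a 24 h compound incubation, total RNA from MRTU-transfected HepG2 cells was converted to cDNA and reporter sequences PCR-amplified, labelled and profiled by capillary electrophoresis. Gain and loss of signal were referenced to DMSO.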

[17] = ATG_TA_CIS: Attagene CIS-FACTORIAL HepG2 Assay for human TA Basal Promoter (AID 2282964); conditions: HepG2 Attagene CIS-factorial TA basal promoter reporter; actives raise or lower the signal
Procedure, shortened: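 Multiplexed mRNA reporter assay, HepG2, 24 h. Reporter cDNA amplified, 6-FAM primer-extended, HpaI-cut, CE-sized; DMSO = negative control and baseline.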

[18] = ATG_PBREM_CIS: Attagene CIS-FACTORIAL HepG2 Assay for human Phenobarbital-responsive Enhancer Module (PBREM) (AID 2282955); conditions: HepG2 PBREM cis-reporter, Attagene multiplexed transcription; actives raise or lower the signal
Procedure, shortened: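 Measures endogenous factor action on a phenobarbital-responsive enhancer module. HepG2 transiently carrying cis reporters, 24 h treatment, mRNA read-out by RT-PCR plus capillary electrophoresis.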

[19] = ATG_PPRE_CIS: Attagene CIS-FACTORIAL HepG2 Assay for human Peroxisome Proliferator-activated Response Element (PPRE) (AID 2282958); conditions: HepG2 PPRE cis-element reporter, Attagene transcription factor profiling; actives raise or lower the signal
Procedure, shortened: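 PPRE activity in HepG2: transient cis-reporter transfection, 24 h compound incubation, reporter mRNA by RT-PCR and CE fluorescence; gain/loss fitted against DMSO.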

Measured: AC50

Sequence of Heat shock factor protein 1 (Homo sapiens) (Q00613 whole entry, looked up): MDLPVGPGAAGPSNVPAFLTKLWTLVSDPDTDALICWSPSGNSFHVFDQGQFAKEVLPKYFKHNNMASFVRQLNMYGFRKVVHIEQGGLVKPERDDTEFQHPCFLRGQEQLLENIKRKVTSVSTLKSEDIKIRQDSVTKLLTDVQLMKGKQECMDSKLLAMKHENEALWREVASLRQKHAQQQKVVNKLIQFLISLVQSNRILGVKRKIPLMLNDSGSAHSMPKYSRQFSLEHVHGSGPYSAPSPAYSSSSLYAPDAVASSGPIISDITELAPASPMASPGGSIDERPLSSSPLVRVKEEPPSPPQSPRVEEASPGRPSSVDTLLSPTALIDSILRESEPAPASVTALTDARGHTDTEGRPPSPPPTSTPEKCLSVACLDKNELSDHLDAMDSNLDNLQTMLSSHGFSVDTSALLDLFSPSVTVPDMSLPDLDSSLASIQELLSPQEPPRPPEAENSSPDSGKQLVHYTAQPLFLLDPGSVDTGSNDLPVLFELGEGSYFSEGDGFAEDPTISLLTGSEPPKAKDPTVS
Sequence of Transcription factor Sp1 (Homo sapiens) (P08047 whole entry, looked up, the tested form may be a part): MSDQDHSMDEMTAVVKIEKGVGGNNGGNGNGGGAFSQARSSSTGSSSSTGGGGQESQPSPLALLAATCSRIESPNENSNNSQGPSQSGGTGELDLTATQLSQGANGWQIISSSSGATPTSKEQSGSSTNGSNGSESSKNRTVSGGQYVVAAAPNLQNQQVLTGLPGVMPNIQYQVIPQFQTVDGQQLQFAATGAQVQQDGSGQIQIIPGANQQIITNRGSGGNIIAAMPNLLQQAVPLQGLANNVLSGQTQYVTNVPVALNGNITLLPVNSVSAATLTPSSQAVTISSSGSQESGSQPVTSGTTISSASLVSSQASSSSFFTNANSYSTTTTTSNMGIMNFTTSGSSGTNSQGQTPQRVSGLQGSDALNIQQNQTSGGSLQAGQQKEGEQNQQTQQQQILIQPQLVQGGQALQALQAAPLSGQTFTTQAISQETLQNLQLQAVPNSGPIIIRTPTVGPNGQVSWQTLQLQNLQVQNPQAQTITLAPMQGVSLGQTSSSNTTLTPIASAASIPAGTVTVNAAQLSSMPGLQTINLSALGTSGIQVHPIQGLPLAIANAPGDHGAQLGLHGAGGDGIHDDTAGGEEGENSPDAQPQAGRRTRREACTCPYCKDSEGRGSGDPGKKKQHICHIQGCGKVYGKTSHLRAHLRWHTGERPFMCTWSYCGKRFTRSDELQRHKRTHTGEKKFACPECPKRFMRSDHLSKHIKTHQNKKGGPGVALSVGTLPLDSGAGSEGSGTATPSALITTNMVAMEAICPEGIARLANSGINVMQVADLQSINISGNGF
Sequence of Signal transducer and activator of transcription 3 (Homo sapiens) (P40763 whole entry, looked up): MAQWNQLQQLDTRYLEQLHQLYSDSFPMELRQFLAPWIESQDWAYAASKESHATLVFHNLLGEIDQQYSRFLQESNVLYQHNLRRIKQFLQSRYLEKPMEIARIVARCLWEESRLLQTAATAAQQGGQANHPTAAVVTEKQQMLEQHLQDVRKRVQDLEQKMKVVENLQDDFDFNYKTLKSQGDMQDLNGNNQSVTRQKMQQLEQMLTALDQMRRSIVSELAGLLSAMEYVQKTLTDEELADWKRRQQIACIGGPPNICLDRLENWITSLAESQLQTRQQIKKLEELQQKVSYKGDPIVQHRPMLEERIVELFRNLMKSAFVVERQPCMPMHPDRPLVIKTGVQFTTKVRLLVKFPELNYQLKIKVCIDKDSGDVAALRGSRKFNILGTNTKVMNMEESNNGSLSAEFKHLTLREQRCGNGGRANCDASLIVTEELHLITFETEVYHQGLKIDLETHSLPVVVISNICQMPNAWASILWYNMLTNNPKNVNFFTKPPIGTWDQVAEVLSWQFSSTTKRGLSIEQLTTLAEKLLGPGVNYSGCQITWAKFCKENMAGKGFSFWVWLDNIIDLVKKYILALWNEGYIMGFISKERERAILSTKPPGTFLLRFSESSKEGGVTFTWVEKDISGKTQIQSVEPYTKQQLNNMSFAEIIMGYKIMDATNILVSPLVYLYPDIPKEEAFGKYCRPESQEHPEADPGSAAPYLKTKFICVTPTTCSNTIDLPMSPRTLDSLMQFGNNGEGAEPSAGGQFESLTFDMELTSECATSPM
Sequence of Paired box protein Pax-6 (Homo sapiens) (P26367 whole entry, looked up): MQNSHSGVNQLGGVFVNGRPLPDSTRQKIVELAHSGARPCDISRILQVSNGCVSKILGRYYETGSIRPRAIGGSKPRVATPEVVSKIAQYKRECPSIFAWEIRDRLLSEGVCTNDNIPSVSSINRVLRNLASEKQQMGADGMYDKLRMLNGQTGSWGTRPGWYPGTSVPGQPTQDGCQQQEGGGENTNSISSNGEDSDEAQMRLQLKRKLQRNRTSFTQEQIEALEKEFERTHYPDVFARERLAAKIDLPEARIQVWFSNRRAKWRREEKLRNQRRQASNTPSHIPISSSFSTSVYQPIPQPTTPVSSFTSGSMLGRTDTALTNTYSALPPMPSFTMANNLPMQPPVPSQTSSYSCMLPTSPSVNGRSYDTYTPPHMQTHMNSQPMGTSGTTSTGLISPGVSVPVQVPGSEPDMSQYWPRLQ
Sequence of Bile acid receptor (Homo sapiens) (Q96RI1 whole entry, looked up, the tested form may be a part): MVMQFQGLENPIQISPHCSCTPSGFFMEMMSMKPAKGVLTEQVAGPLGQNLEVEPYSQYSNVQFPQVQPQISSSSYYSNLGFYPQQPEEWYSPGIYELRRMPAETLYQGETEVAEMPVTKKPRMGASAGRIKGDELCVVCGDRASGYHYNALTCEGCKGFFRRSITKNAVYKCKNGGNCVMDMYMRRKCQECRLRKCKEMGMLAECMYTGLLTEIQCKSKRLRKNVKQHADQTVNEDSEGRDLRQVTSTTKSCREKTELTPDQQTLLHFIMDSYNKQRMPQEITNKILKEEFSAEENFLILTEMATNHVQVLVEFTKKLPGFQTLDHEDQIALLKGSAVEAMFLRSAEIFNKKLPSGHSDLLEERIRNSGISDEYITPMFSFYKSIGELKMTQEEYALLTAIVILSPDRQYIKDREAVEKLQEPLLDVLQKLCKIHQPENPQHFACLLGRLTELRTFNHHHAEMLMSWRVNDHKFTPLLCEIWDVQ
Sequence of Hepatocyte nuclear factor 6 (Homo sapiens) (Q9UBC0 whole entry, looked up): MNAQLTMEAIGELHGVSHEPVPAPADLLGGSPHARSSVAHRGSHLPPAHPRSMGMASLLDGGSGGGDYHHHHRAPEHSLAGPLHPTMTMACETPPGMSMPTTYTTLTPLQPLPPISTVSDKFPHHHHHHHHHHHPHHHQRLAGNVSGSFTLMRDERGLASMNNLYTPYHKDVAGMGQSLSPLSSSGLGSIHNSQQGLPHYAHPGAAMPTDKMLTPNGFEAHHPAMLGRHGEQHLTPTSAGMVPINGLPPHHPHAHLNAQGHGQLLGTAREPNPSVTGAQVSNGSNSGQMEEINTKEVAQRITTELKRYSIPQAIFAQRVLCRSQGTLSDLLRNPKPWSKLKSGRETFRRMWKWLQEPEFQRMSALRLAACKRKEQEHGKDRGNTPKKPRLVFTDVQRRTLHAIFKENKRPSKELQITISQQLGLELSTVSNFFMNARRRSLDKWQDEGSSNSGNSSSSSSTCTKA
Sequence of Hypoxia-inducible factor 1-alpha (Homo sapiens) (Q16665 whole entry, looked up): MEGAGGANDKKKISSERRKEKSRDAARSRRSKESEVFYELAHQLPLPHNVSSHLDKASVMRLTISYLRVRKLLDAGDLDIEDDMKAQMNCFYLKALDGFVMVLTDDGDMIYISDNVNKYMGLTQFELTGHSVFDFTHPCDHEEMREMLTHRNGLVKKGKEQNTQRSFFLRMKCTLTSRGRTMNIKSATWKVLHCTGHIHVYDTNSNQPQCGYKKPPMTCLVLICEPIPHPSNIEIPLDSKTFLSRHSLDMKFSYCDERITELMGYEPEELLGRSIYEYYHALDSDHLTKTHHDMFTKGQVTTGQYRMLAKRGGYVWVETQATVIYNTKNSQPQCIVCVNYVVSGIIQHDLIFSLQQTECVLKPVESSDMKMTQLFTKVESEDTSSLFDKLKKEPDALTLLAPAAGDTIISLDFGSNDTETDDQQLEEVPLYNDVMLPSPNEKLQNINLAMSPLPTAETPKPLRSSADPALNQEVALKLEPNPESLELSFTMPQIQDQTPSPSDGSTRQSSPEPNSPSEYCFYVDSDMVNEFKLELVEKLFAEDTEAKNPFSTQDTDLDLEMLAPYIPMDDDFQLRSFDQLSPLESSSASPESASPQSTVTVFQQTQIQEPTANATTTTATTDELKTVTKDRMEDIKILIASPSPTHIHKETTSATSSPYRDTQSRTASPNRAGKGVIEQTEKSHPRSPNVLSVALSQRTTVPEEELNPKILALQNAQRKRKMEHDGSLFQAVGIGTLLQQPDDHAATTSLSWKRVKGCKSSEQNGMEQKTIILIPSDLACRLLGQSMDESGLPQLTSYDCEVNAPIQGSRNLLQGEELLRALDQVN

c1ccc2c(c1)Cc1ccccc1-2
active: [11] 72.4 µM
not listed: [18] | [19]
inactive: all other assays above

CC(O)C(=O)O (configuration not stated)
not listed: [3] | [19]
inactive: all other assays above

NCC(F)(F)C(F)(F)C(F)(F)C(F)(F)C(F)(F)C(F)(F)C(F)(F)F
not listed: [6] | [18]
inactive: all other assays above

O=C(/C=C/c1ccc(O)cc1)CC(=O)/C=C/c1ccc(O)cc1
active: [2] 29 µM | [4] 8.84 µM | [8] 20.3 µM | [9] 10.8 µM | [10] 14.6 µM | [12] 2.56 µM | [13] 25.7 µM
not listed: [18]
inactive: all other assays above

O=C(OCCOCCOC(=O)c1ccccc1)c1ccccc1
not listed: [6] | [18]
inactive: all other assays above

O=C(O)c1ccccc1C(c1ccc(O)cc1)c1ccc(O)cc1
active: [11] 44.9 µM [middle of 4 runs]
not listed: [2] | [6] | [18]
inactive: all other assays above
